# Measurements from PubChem BioAssay AID651607 (The Scripps Research Institute Molecular Screening Center, 2012).
# About 600 (43%) of roughly 1,400 compounds were called active. Rule as the data show it: active = inhibition above about 17%; inactive = the rest. So high a share suggests a set chosen from earlier hits. The list is a sample of the results.
# Tested on: methionyl-tRNA synthetase (Trypanosoma brucei brucei)
# Experiment: T. brucei MetRS inhibitors, orthogonal assay for T. brucei MetRS inhibitor project, biochemical, fluorescence polarization (AID 651607);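 also: 0% = vehicle wells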
# Details: purified T. brucei MetRS, at 11.9 µM, stronger effect = higher value
row,Structure (SMILES),inhibition
1,O=[N+]([O-])c1ccc(N2CCN(c3ccc(O)cc3)CC2)c(Cl)c1,8.79% (inactive)
2,Cc1ccc(O)c(CNc2nc3ccccc3[nH]2)c1,77.9% (active)
3,O=C(Cn1c(NCCO)nc2ccccc21)c1ccc(Cl)cc1Cl,-2.79% (inactive)
4,c1ccc2cc3c(NCCN4CCOCC4)ccnc3cc2c1,25.4% (active)
5,CN(C(=O)CSc1nnc(-c2c[nH]c3ccccc23)o1)C1CCS(=O)(=O)C1 (stereo not drawn),15.7% (inactive)
6,S=c1[nH]nc(CSCc2ccc(Cl)cc2Cl)n1-c1ccccc1,2.4% (inactive)
7,CC(C)OCCCNc1ncnc2c1[nH]c1ccc(F)cc12,80.6% (active)
8,NS(=O)(=O)c1ccc(CCNC(=O)Nc2ccc(Cl)cc2)cc1,21.5% (active)
9,CSc1nsc(NC(=O)Nc2ccccc2)n1,18.2% (active)
10,O=S(=O)(c1ccc(Br)cc1)N1CCC(c2nc3ccccc3[nH]2)CC1,4.17% (inactive)
11,CCO[C@@H]1OC(C(=O)NCc2nc3ccccc3[nH]2)=C[C@H](C2CCCCC2)[C@H]1CCCO,17.2% (active)
12,Clc1ccccc1SCc1nc2ccccc2[nH]1,-1.51% (inactive)
13,Cc1ccc(S(=O)(=O)c2c[nH]c3ccc(Cl)cc3c2=O)cc1,60.6% (active)
14,Fc1ccc(NC(=S)N2CCc3[nH]c4ccccc4c3C2)cc1,18.4% (active)
15,O=C(Cn1c2[n+](c3ccc(C(F)(F)F)cc31)CCCCC2)Nc1c(F)cccc1F,9.23% (inactive)
16,c1ccc2cc3[nH]c(CN4CCCCC4)nc3cc2c1,3.4% (inactive)
17,Clc1ccc(-c2cc(C3CCNCC3)[nH]n2)c(Cl)c1,21.7% (active)
18,CCCCCCCC[n+]1cccc(C(=O)N2c3c(nc(N)[nH]c3=O)NC(C)C2C)c1 (stereo not drawn),13.1% (inactive)
19,O=C(Nc1ccccc1)Nc1nnc(COc2ccccc2F)s1,23.8% (active)
20,CCCCN(C)Cc1c(C)[nH]c2ccc(Cl)cc2c1=O,39.9% (active)
21,Cc1ccc(-c2cnc(C(O)c3cc(Cl)cc(Cl)c3)[nH]2)cc1 (stereo not drawn),43.7% (active)
22,O=C(Cc1ccc(S(=O)(=O)N2CCOCC2)s1)Nc1ccc(Br)c(C(F)(F)F)c1,27.2% (active)
23,Cc1ccc(S(=O)(=O)N(C)C)cc1NC(=O)c1ccc(-n2cncn2)c([N+](=O)[O-])c1,34.4% (active)

row,Structure (SMILES),inhibition
1,Cc1c(CN2CCC(CO)(CCOc3ccccc3)CC2)[nH]c2ccc(Cl)cc12,20.1% (active)
2,Cc1ccc(S(=O)(=O)c2c[nH]c3ccc(C)cc3c2=O)cc1,20.1% (active)
3,O=C(O)CCn1c(O)c(C=C2N=c3ccccc3=N2)sc1=S,17.1% (active)
4,COc1ccc(OCC(O)CNC(=O)Nc2ccc(Cl)cc2)cc1 (stereo not drawn),51% (active)
5,CCCCN1C[C@H](c2ccc(Br)cc2)[C@@H](CC(=O)Nc2ccc(Br)cc2)C1=O,33.1% (active)
6,COc1ccc(CCn2ccc(O)c(Cc3ccc(Cl)cc3Cl)c2=O)cc1OC,2.44% (inactive)
7,OC(c1cc(Cl)cc(Cl)c1)c1ncc(-c2ccccc2C(F)(F)F)[nH]1 (stereo not drawn),58.3% (active)
8,COc1ccc(-c2[nH]ncc2/C=N/NC(=O)c2cc(Br)ccc2O)c(OC)c1,15.2% (inactive)
9,O=C(NNC(=O)c1ccc(-n2cncn2)c([N+](=O)[O-])c1)c1ccccc1,32% (active)
10,COc1ccccc1-n1c(SCC(=O)Nc2ccc(Cl)cc2)nc(O)c(Cc2ccccc2)c1=O,57.9% (active)
11,CC(=O)c1ccc(NC(=O)c2ccc(-n3cncn3)c([N+](=O)[O-])c2)cc1,50.4% (active)
12,CCCCCn1nnnc1-c1nc2cc3ccccc3cc2[nH]c1=O,24.4% (active)
13,Cc1ccc(CNC(=O)CSc2nnc3c(n2)[nH]c2ccc(F)cc23)cc1,51.8% (active)
14,O=C(/C(=N\O)n1cncn1)c1ccc(Br)cc1Br,4.41% (inactive)
15,Cc1ccc(N2C(=O)CC(NCc3ccc4c(c3)OCO4)C2=O)cc1Cl (stereo not drawn),55.8% (active)
16,O=C(CSc1nc2ccccc2[nH]1)N/N=C/C=C\c1ccccc1[N+](=O)[O-],12.7% (inactive)
17,O=C(CSCC(=O)Nc1cccc([N+](=O)[O-])c1)Nc1ccccc1,8.38% (inactive)
18,O=C(Nc1ccc(Cl)cc1)N1CCc2[nH]c3ccccc3c2C1,8.86% (inactive)
19,CCN1CCCC1CNc1ncnc2c1[nH]c1ccc(F)cc12 (stereo not drawn),31.6% (active)
20,Oc1[nH]c2ccc(Br)cc2c1N=Nc1nn[nH]n1,13.7% (inactive)
21,O=C(NCc1cccc(CNC(=O)Nc2cccc(O)c2)c1)Nc1cccc(O)c1,8.48% (inactive)
22,O=S(=O)(NCc1ccc(Cl)cc1Cl)c1cccs1,13.7% (inactive)
23,O=C(NCCN1CCOCC1)c1ccccc1N1C(=O)[C@@H]2Cc3c([nH]c4ccccc34)C(c3cccc(Cl)c3)N2C1=O (stereo partly drawn),13.3% (inactive)

row,Structure (SMILES),inhibition
1,CC(=N\NC(=O)c1cc(Br)ccc1O)/C(=N/O)C(=O)Nc1ccccc1,4.72% (inactive)
2,NC1=NC(=O)S/C1=C\c1ccc(O)cc1,16% (inactive)
3,O=C(NNc1cc(Cl)cc(Cl)c1)c1c(F)cccc1Cl,37.3% (active)
4,O=C(CC(=O)Nc1ccc(Cl)c(Cl)c1)N/N=C/c1ccc(O)cc1,30.8% (active)
5,O=C(Nc1ccc(S(=O)(=O)Nc2ncccn2)cc1)c1cncc(Br)c1,-0.88% (inactive)
6,COc1ccc(NC(=O)C(NC(C)=O)C(=O)NCc2ccccc2Cl)cc1 (stereo not drawn),1.33% (inactive)
7,c1ccc(CN=C2Nc3ccccc3CS2)nc1,5.74% (inactive)
8,Cc1cc(C)cc(NC(=O)N(C)Cc2ccccc2)c1,4.52% (inactive)
9,OCCNc1nc2ccccc2n1-c1ncnc2sc3c(c12)CCC3,12.1% (inactive)
10,Cn1c(CCCOc2ccc(Cl)cc2Cl)n[nH]c1=S,11.9% (inactive)
11,COC(=O)/C(=C\Nc1ccccc1)NC(=O)c1ccc(Cl)cc1Cl,59.6% (active)
12,CN(C(=O)CSc1nnc(Nc2ccccc2)s1)C1CCS(=O)(=O)C1 (stereo not drawn),-4.02% (inactive)
13,O=C1CCCN1CCCNc1ncnc2c1[nH]c1ccccc12,28.8% (active)
14,Cc1ccccc1OCC(=O)NNC(=O)c1ccc(-n2cncn2)c([N+](=O)[O-])c1,11.1% (inactive)
15,O=C(NCC(O)c1nc2ccccc2[nH]1)c1ccc(Br)cc1 (stereo not drawn),17.1% (active)
16,O=C(OCc1nc2ccccc2[nH]1)C1CCCCC1,9.3% (inactive)
17,O=C(O)c1ccc(NS(=O)(=O)c2ccc3c(c2)C(=O)c2cc(S(=O)(=O)Nc4ccc(C(=O)O)cc4)ccc2-3)cc1,1% (inactive)
18,CCN(CC)C(=O)C(=O)c1cn(CC(=O)NCc2ccc3c(c2)OCO3)c2ccccc12,50.9% (active)
19,Cc1ccc(NC(=O)C(C)c2cccc(C(=O)c3ccccc3)c2)cc1 (stereo not drawn),65.3% (active)
20,COC(=O)CN1C(=S)N(c2ccccc2)C(=O)C1CC(=O)Nc1ccc(Cl)cc1 (stereo not drawn),15% (inactive)
21,O=C(Nc1cccc([N+](=O)[O-])c1)N1CCc2ccccc2C1,11.1% (inactive)
22,CC(C)(C)c1ccc(/C=C2\SC(=O)N=C2N)cc1,22.6% (active)
